Compound activity as filed in PubChem BioAssay.
KCNQ2 inh – inhibitors of rat KCNQ2 potassium channel; CHO-K1 KCNQ2, FluxOR thallium flux, 20 min; active compounds read low; actives 1.1% (n = 310,000); B-score at 10 µM; O88943; AID 2156;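 active = fluorescence ratio B-score at most minus 3 library SDs, with starting brightness B-score within 2 library SDs, cut at about -5.5 in these data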
KCNQ2 pot – enhances the rat KCNQ2 potassium channel; actives 0.54% (n = 310,000); O88943; CHO-K1 KCNQ2, FluxOR thallium flux fluorescence; active compounds read high; B-score at 10 µM;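 active = fluorescence ratio B-score at least 3 SD of library B-scores, with initial fluorescence B-score within 3 of them, cut at about 5.3 in these data; same plate scores as AID 2156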;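 also: B-score of peak minus minimum over baseline fluorescence ratio after K+ and Tl+ stimulus; positive B-score means potentiation of KCNQ2 with more thallium influx and brighter signal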
* hit, by the source's call; i = inactive; · = no result given. Shown are actives, neighbours in structure and some others; about 1.6% of the full set was active somewhere.

SMILES	KCNQ2 inh	KCNQ2 pot
COC(=O)c1ccc(NC(=S)NC2CCCCC2)cc1	i	·
Cc1ccc(NC(=O)c2nc(S(=O)(=O)Cc3ccccc3)ncc2Cl)cc1	i	0.15
COc1ccc(CN(C)C(C)C(=O)Nc2cccc3ccccc23)cc1 (configuration not stated)	i	·
O=C(COC(=O)c1ccc(Sc2ccccc2)c([N+](=O)[O-])c1)NC1CCCc2ccccc21 (configuration not stated)	-6.9*	-6.9
CC(=O)n1cc(Nc2ccc([N+](=O)[O-])cc2)c2ccccc21	i	0.03
CCCCSc1nnc([C@@H]2CCCN2C(=O)OC(C)(C)C)o1	i	·
Cc1ccc(S(=O)(=O)NCC(=O)Nc2cccc([N+](=O)[O-])c2)cc1	i	0.34
FC(F)(F)c1ccc(C2[C@H]3CN(Cc4cccnc4)[C@H](c4ccccc4)C34CC2(c2cccnc2)C4)cc1 (some centres not stated)	-7.2*	-7.2
CN1CCN(S(=O)(=O)c2ccc(NC(=O)c3ccc(F)cc3Cl)cc2)CC1	i	1.6
COC(=O)/C(=C\C=C\c1ccccc1)NC(=O)c1ccccc1	i	·
CCC1(CC)Cc2ccccc2-c2nc(-c3ccccc3)oc(=O)c21	i	·
CCOC(=O)C1CCN(C2=C(NS(=O)(=O)c3ccc(Cl)cc3)C(=O)c3ccccc3C2=O)CC1	i	·
COC(=O)c1ccc(C(=O)OC)c(NC(=O)COC(=O)C2CCCCC2)c1	i	0.28
CSc1ccccc1C(=O)N(C)Cc1ccccc1	i	·
COc1ccc(OCCOC(=O)CNC(=O)c2ccc(C)cc2)cc1	i	0.94
COc1ccc([C@@H]2COc3c(ccc4c3C=CC(C)(C)O4)C2)c(OC)c1	-6.3*	-6.3
C=CCOC(=O)C(C#N)c1nc2ccccc2nc1N1CCC(C(=O)OCC)CC1 (configuration not stated)	i	·
COCCn1c(SCC(=O)Nc2ccc(F)cc2)nc2ccccc2c1=O	i	2.7
CC1(C)CC2CC(C)(CN2C(=S)NC(=O)c2ccccc2Cl)C1 (configuration not stated)	i	10*
Cc1ccccc1-c1cnn(-c2cccc([N+](=O)[O-])c2)c1N	i	0.71
Cc1cc(-c2n[nH]c(=S)n2-c2ccc(F)cc2)nn1C	-6.3*	-6.3
CCN(CC)CC#CCC(O)(c1ccccc1)c1ccccc1	i	·
Cc1ccccc1NC(=O)c1sc(NC(=O)C2CC2)nc1C	i	1.6
Nn1c(SC/C=C/c2ccccc2)nnc1-c1ccncc1	i	·
COc1ccc(OC)c(C(=O)CSc2nccc(-c3ccc(Br)cc3)n2)c1	-6.4*	-6.4
SMILES	KCNQ2 inh	KCNQ2 pot
COc1cccc(-n2nnnc2S(C)(=O)=O)c1	-7.8*	-7.8
O=C(CN1CCCCCC1)Nc1ccc(Oc2ccccc2)cc1	i	9*
Cn1c(SCC(=O)CC(=O)Nc2ccccc2)nnc1-c1ccc(O)cc1	i	·
Cc1ccc(-c2ocnc2C(=O)Nc2ccccc2C(=O)N2CCCC2)cc1	i	0.17
CC(C)CC(C(=O)NC1CCCC1)N(Cc1cccs1)C(=O)c1snc(C(N)=O)c1N (configuration not stated)	-5.7*	-5.7
O=C(CCS(=O)(=O)c1ccccc1)NCCS(=O)(=O)c1ccccc1	i	0.62
CCOC(=O)N1CCN(Cc2c(O)ccc3ccccc23)CC1	i	·
O=C(CCSc1nc2ccccc2s1)N/N=C/c1c(O)ccc2ccccc12	i	·
O=C(COC(=O)c1n[nH]c2ccccc12)Nc1ccc(Cl)cc1[N+](=O)[O-]	i	·
Cn1cc(C(=O)c2ccccc2)cc1-c1nc2ccccc2n1C	i	·
Cc1ccsc1/C=N/N1CCOCC1	i	0.32
CC(C)CCOP(=O)(c1ccc(N(C)C)cc1)C(O)c1c(Cl)cccc1Cl (configuration not stated)	-5.6*	-5.6
CCOc1ccc(S(=O)(=O)Nc2nc3ccccc3nc2Nc2ccc(N3CCOCC3)cc2)cc1	-5.6*	-5.6
Cc1nc(C(=O)Nc2cccc(Cl)c2Cl)nn1-c1cc(OC(C)C)c(Cl)cc1Cl	-6.3*	-6.3
CC(C)c1nnc(NC(=O)CCC(=O)Nc2ccc(Cl)cc2)s1	i	0.13
COc1ccc(N2CCN(c3oc(Cc4cccc5ccccc45)nc3C#N)CC2)cc1	-7*	-7
O=C(c1ccc(F)cc1)C1CCN(C(=O)Nc2ccccc2Cl)CC1	i	·
CC(=O)Nc1ccc2c3c(cccc13)CC2	i	1.4
Cc1nc2ccccc2n1S(=O)(=O)c1ccc(S(=O)(=O)N2CCCCCC2)cc1	i	·
Cn1nc(C(F)(F)F)cc1Oc1ncc(C(F)(F)F)cc1Cl	i	1.8
O=C(Nc1ccccc1)N(Cc1ccccc1)CC(O)C(F)(F)F (configuration not stated)	i	·
O=c1cc(CN2CCN(C/C=C/c3ccccc3)CC2)c2cc(O)c(-c3ccccc3)cc2o1	i	0.92
FC(F)(F)c1cccc(CN2CCC(c3cc(-c4cccs4)n[nH]3)CC2)c1	i	·
CCN(C(=O)c1cc2c(=O)[nH]c3ccc(C)cc3c2s1)c1ccccc1C	i	0.05
COc1ccc(Cc2nc(C(=O)Nc3ccc(Cl)cc3)cs2)cc1	-5.8*	-5.8
SMILES	KCNQ2 inh	KCNQ2 pot
Cc1cc(C)c2nc(N3CCC(C(=O)NCCCN4CCCCC4)CC3)sc2c1	-6.5*	-6.5
CCOC(=O)C1=C(C)NC(=O)NC1/C=C\c1ccccc1 (configuration not stated)	i	·
CCOC(=O)/C(C(=O)Nc1ccccc1Cl)=C1/NC(C)(C)Cc2ccccc21	-8.1*	-8.1
CCOC(=O)C1=NN(C(=O)c2ccc(OC)cc2)C(O)(c2ccc(Cl)cc2)C1 (configuration not stated)	i	16*
CCc1ccc(NC(=S)NCc2ccccc2)cc1	i	0.74
Nc1nonc1-n1nnc(C(=O)N/N=C/c2cccnc2)c1CSc1ccccc1	i	1.4
COc1ccccc1NC(=S)NC(NC(C)=O)C(Cl)(Cl)Cl (configuration not stated)	i	0.7
O=C(NC(NCc1cccnc1)C(Cl)(Cl)Cl)c1cccc2ccccc12 (configuration not stated)	-6.3*	-6.3
O=C(CCc1ccccc1)c1ccc2c(c1)OCCCO2	i	·
O=C(CSc1nnc(COc2ccc(Cl)cc2)o1)N1CCCC1	i	0.93
Cc1cc(C(=O)NCC(C)C)c2ccccc2n1	i	·
O=C(NC1=NCCS1)c1cccc(Br)c1	i	0.37
COc1ccc(CNC(=O)CN=C2NC(=O)C(c3ccccc3)(c3ccccc3)N2)cc1	-6.1*	-6.1
N#Cc1nc(COc2ccc(Cl)cc2Cl)oc1N1CCN(c2ccccc2)CC1	-7.7*	-7.7
CCOc1cc(/C=C2\C(=N)N3N=C(CC)SC3=NC2=O)ccc1OCCOc1ccc(NC(C)=O)cc1	i	1.8
C[C@@H](C(=O)NCCc1ccc(F)cc1)N1C(=O)N2CCc3c([nH]c4ccccc34)[C@@]2(C)C1=O	-6.3*	-6.3
COC(=O)CCCC(=O)N(C)CC1CCCN(CCc2ccccc2C)C1 (configuration not stated)	i	1.1
COc1ccccc1N1CCN(c2ccc3cc(S(=O)(=O)N4CCCCC4)ccc3n2)CC1	-5.6*	-5.6
COc1ccc(-n2cccc2C=O)cc1	i	0.01
